Six molecules from ChEMBL document CHEMBL2218924, “A broad activity screen in support of a chemogenomic map for kinase signalling research and drug discovery” (Biochem J, 2013) can be followed below.

In assay [1] the target is Mitogen-activated protein kinase 3 (Homo sapiens) (UniProt P27361). As to conditions: at 1 µM.
Assay [2] has the same target. As to conditions: at 10 µM.
The target of assay [3] is Mitogen-activated protein kinase 1 (Homo sapiens) (UniProt P28482). As to conditions: at 1 µM.
Assay [4] shares this target. As to conditions: at 10 µM.
The target of assay [5] is MAP kinase-activated protein kinase 3 (Homo sapiens) (UniProt Q16644). Particulars: at 1 µM.
Assay [6] shares this target. As to conditions: at 10 µM.
For assay [7], the target named is Serine/threonine-protein kinase MARK1 (Homo sapiens) (UniProt Q9P0L2). Particulars: at 1 µM.
Assay [8] has the same target. As to conditions: at 10 µM.
In assay [9] the target is Dual specificity mitogen-activated protein kinase kinase 1 (Homo sapiens) (UniProt Q02750). As to conditions: at 1 µM.
For assay [10] the target is unchanged. As to conditions: at 10 µM.
Assay [11] deals with Maternal embryonic leucine zipper kinase (Homo sapiens) (UniProt Q14680). As to conditions: at 1 µM.
For assay [12] the target is unchanged. As to conditions: at 10 µM.
Assay [13] has as its target Misshapen-like kinase 1 (Homo sapiens) (UniProt Q8N4C8). Particulars: at 10 µM.
Assay [14] addresses T1, Dual specificity mitogen-activated protein kinase kinase 6 (Homo sapiens) (UniProt P52564).
T1 sequence (whole entry): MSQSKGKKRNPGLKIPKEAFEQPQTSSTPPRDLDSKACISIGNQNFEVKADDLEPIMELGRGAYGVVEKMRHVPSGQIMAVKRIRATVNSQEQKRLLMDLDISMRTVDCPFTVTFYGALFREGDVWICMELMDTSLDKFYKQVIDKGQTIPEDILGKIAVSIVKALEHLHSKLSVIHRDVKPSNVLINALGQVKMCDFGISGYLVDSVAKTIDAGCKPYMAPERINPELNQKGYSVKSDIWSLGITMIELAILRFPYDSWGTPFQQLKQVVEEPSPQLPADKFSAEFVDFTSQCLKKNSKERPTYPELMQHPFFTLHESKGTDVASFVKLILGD
As to conditions: at 1 µM.

Assay [15] concerns the target T1, Dual specificity mitogen-activated protein kinase kinase 6 (Homo sapiens). As to conditions: at 10 µM.
Assay [16] deals with T2, Dual specificity mitogen-activated protein kinase kinase 7 (Homo sapiens) (UniProt O14733).
T2 sequence (whole entry): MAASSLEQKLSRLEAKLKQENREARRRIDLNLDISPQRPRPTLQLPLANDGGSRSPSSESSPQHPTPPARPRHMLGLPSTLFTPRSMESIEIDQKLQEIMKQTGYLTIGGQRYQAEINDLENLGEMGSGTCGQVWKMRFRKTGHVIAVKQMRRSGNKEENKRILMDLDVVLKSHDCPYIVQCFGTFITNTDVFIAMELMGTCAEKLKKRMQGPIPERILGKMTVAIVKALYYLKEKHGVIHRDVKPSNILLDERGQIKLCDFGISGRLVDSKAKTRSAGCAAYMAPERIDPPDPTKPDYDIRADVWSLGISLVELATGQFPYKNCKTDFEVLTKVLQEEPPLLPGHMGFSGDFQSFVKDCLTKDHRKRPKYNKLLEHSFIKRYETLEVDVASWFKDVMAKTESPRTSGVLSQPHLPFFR
As to conditions: at 1 µM.

The target in assay [17] is T2, Dual specificity mitogen-activated protein kinase kinase 7 (Homo sapiens). As to conditions: at 10 µM.
The target of assay [18] is MAP kinase-activated protein kinase 2 (Homo sapiens) (UniProt P49137). As to conditions: at 1 µM.
The target is the same in assay [19]. As to conditions: at 10 µM.
The target in assay [20] is Misshapen-like kinase 1 (Homo sapiens) (UniProt Q8N4C8). As to conditions: at 1 µM.
Chain of Misshapen-like kinase 1 (Homo sapiens) (Q8N4C8 whole entry, looked up): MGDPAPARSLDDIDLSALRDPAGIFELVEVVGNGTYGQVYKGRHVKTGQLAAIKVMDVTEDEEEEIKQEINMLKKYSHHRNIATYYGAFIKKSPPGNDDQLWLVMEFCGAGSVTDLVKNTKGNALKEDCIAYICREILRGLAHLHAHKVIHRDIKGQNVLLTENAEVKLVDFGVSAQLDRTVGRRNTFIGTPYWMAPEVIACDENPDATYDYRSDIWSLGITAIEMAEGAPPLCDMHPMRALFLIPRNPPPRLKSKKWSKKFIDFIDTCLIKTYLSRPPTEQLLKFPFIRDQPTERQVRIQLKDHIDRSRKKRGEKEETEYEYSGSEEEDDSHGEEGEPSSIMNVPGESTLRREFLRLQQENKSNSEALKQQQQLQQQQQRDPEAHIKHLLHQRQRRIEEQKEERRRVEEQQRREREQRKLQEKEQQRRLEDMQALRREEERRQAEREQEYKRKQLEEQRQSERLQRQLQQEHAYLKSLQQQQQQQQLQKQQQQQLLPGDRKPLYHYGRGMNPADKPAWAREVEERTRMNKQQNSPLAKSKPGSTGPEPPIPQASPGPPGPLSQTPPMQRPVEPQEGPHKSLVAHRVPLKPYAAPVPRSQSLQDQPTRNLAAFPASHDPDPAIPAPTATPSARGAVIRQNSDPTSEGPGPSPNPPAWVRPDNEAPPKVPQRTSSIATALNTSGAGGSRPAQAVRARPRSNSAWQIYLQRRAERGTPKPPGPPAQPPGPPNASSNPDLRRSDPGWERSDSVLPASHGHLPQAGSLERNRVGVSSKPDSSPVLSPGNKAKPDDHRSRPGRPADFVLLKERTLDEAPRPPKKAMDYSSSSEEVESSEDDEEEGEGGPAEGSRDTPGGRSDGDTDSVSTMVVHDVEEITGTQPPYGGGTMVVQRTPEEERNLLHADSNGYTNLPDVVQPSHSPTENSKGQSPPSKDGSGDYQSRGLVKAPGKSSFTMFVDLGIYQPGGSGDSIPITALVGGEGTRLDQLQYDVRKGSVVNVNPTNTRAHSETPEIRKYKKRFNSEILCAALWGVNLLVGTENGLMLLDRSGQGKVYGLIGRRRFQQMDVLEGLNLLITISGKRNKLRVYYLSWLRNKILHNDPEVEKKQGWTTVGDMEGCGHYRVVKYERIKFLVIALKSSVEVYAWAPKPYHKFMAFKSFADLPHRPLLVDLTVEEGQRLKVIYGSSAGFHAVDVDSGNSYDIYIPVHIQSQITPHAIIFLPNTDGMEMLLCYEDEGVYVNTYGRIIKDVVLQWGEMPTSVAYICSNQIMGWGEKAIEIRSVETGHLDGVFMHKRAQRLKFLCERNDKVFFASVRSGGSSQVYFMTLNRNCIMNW

Chain of MAP kinase-activated protein kinase 3 (Homo sapiens) (Q16644 whole entry, looked up): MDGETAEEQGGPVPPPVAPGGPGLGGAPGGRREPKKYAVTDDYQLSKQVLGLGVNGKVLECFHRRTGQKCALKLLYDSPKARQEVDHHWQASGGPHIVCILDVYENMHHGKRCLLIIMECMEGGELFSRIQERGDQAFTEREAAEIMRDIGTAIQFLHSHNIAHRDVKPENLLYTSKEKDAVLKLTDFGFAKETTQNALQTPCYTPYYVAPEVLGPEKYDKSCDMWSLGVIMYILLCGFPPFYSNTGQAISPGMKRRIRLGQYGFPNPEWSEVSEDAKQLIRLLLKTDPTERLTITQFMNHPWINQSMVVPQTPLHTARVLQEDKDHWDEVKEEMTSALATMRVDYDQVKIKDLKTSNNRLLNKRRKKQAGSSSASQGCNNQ
Chain of MAP kinase-activated protein kinase 2 (Homo sapiens) (P49137 whole entry, looked up): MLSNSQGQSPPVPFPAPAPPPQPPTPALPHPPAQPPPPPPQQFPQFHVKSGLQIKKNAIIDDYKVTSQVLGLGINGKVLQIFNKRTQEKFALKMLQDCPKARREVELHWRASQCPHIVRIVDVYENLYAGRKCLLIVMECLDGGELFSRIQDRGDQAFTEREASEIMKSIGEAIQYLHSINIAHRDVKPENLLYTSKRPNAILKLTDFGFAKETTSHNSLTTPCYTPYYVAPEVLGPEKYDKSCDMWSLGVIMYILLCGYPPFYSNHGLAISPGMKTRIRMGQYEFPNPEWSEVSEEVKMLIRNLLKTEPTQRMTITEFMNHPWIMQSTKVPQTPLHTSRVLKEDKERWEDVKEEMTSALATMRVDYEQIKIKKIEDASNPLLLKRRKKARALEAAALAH
Chain of Maternal embryonic leucine zipper kinase (Homo sapiens) (Q14680 whole entry, looked up): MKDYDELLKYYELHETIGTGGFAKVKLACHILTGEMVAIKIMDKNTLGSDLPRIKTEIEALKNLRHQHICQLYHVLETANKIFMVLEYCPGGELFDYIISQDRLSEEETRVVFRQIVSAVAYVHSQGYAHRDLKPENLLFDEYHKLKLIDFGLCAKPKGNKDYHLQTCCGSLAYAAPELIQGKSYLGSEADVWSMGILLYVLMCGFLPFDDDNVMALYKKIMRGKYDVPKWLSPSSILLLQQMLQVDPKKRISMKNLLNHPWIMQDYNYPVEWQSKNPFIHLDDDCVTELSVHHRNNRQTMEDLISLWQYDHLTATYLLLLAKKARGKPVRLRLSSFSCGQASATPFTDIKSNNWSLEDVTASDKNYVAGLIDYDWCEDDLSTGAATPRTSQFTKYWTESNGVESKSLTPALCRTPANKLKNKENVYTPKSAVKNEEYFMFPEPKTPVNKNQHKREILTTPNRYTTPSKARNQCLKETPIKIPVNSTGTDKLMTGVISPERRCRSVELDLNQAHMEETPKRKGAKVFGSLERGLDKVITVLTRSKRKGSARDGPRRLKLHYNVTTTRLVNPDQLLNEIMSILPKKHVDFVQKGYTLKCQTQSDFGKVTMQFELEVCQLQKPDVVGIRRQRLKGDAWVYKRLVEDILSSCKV
Chain of Mitogen-activated protein kinase 1 (Homo sapiens) (P28482 whole entry): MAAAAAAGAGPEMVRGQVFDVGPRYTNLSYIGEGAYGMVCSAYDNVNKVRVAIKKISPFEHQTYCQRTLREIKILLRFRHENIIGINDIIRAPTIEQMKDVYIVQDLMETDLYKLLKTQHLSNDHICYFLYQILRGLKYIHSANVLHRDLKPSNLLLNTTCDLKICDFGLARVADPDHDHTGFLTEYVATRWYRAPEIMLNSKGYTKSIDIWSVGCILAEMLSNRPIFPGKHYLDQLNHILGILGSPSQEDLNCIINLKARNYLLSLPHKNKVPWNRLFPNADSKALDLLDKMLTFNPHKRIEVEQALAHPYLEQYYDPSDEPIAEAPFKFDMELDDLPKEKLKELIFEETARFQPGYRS
Chain of Serine/threonine-protein kinase MARK1 (Homo sapiens) (Q9P0L2 whole entry, looked up): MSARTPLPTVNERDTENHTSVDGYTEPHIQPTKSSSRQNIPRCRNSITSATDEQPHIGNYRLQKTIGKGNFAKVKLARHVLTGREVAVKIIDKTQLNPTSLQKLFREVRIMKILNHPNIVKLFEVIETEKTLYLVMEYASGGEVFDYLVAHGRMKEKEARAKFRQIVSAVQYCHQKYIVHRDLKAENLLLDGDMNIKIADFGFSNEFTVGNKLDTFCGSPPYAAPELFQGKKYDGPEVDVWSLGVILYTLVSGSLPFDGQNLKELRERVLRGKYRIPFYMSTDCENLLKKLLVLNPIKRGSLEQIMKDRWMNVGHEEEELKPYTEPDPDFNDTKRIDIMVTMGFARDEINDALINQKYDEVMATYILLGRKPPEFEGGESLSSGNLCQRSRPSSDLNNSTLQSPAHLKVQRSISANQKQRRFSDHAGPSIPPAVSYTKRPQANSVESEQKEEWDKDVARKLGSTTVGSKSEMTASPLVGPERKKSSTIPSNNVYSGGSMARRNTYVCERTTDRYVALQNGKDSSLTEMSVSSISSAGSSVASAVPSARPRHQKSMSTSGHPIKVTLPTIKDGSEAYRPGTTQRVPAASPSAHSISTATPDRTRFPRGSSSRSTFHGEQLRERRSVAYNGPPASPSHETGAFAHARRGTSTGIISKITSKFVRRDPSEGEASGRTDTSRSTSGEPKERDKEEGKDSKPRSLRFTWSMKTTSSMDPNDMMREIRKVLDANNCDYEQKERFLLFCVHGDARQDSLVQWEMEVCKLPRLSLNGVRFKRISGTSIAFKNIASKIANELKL
Chain of Dual specificity mitogen-activated protein kinase kinase 1 (Homo sapiens) (Q02750 whole entry): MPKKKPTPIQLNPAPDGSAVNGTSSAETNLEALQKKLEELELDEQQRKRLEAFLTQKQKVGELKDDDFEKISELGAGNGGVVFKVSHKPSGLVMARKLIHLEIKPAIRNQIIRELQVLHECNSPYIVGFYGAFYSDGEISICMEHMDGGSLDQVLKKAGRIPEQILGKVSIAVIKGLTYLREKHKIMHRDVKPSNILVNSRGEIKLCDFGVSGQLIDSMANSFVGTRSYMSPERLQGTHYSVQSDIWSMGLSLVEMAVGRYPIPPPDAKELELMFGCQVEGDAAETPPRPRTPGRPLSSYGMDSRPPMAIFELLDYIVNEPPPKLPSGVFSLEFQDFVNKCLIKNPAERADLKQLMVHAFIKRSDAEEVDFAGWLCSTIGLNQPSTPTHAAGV
Chain of Mitogen-activated protein kinase 3 (Homo sapiens) (P27361 whole entry): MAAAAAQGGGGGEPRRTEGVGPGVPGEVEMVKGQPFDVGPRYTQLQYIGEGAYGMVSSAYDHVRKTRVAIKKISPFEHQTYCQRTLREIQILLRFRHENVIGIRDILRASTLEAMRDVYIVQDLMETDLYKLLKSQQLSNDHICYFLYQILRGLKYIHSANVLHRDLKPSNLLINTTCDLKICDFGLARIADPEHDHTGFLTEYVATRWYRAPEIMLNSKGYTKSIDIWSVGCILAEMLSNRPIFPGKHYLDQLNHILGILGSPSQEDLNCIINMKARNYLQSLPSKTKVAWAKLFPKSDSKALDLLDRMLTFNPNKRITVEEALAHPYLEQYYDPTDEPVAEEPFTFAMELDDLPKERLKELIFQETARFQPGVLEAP

As for `CCn1cnc2c(Nc3cccc(Cl)c3)nc(N[C@@H]3CCCC[C@@H]3N)nc21`, the residual activity in assay [1] is 49%; in assay [2], 10%; in [3] it was 62%; in assay [4], 11%; in assay [5], 115%; in assay [6] it was 88%. Besides, the residual activity in assay [7] was found to be 77%; in assay [8], 35%; in assay [9] it was 87%; in [10], 25%; in assay [11], 59%; in assay [12], 18%. Also, the residual activity in assay [13] amounted to 80%; in [14] it was 99%; in assay [15], 78%; in assay [16], 86%; in assay [17] it was 91%.

For `Nc1ncnc2c1cnn2-c1ccccc1`, the residual activity in [5] amounted to 95%.

As to `O=c1[nH]c2ccccc2n1C1CCN(Cc2ccc(-c3nc4cc5[nH]cnc5cc4nc3-c3ccccc3)cc2)CC1`, the residual activity in assay [1] stood at 105%; in assay [2] it was 67%; in assay [3], 108%; in assay [4] it was 107%; in [18], 107%; in assay [19], 103%. Moreover, the residual activity in assay [5] was determined as 106%; in assay [6], 90%; in assay [7], 99%; in [8], 90%; in assay [9], 127%; in assay [10], 62%. For the same molecule, the residual activity in assay [11] is 94%; in assay [12] it was 65%; in assay [20], 97%; in assay [13], 80%; in assay [14], 80%; in assay [15], 90%. Further, the residual activity in [16] and in assay [17] was 112% each time.

On to `COc1ccc2c(c1)/C(=C/c1cnc[nH]1)C(=O)N2`, for which the residual activity in assay [3] was 97%; in [4], 35%; in [18] it was 99%; in assay [19] it was 99%; in assay [6] it was 123%; in assay [7], 32%. Moreover, the residual activity in assay [8] was determined as 4%; in assay [9] it was 62%; in [10], 11%; in assay [11] it was 24%; in assay [12] it was 3%; in assay [20], 68%. For the same molecule, the residual activity stood at 14% in assay [13], 71% in [16] and 16% in assay [17].

In the case of `c1cc(-c2cnn3cc(-c4ccc(OCCN5CCCCC5)cc4)cnc23)ccn1`, the residual activity in [1] came to 101%; in assay [2], 104%; in [6], 84%; in assay [7], 60%; in assay [8] it was 16%; in assay [9] it was 123%. The residual activity in assay [10] is 117%; in assay [11] it was 5%; in assay [12], -1%; in assay [20] it was 59%; in assay [13], 13%.

With `C[S+]([O-])c1ccc(-c2nc(-c3ccc(F)cc3)c(-c3ccncc3)[nH]2)cc1` (centres undefined), the residual activity stood at 124% in assay [1]; 101% in assay [2]; 118% in assay [3]; 95% in assay [4]; 104% in assay [18]; 133% in [19]. Further, the residual activity in [5] came out at 104%; in assay [6], 92%; in assay [7], 105%; in assay [8] it was 108%; in assay [9], 113%; in assay [10] it was 110%. Also, the residual activity in assay [11] worked out at 107%; in assay [12], 84%; in assay [20] it was 112%; in assay [13], 63%; in assay [14], 43%; in assay [15], 3%. The values for the residual activity in assay [16] and in [17] were 86% and 68%, respectively.
